The list is not random: actives were taken first. Their share in the collection is about 8.8%.
LMNA splice mod: modulators of lamin A splicing; actives 0.01% (n = 200,000); AID 1487; HeLa LMNA splicing GFP/RFP minigene ratio, 48 h; Potency, µM (top dose mostly 46.1 µM), without a hit: top-dose ratio change, negative = inhibition, hits mostly inhibitors; active = well fitted inhibition curve with a large enough effect in the signal ratio, with a control signal flat, not every such curve was filed as active; inconclusive = small, poorly fitted or top-dose-only effect, or effect the other way, or a change in a side signal; the % refers to the signal ratio; note: % is set by controls: 0 for no effect and ±100 for the full control effect
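Read-out is the ratio of GFP to DsRed2 object intensity, acquired by 488 nm laser-scanning cytometry on HeLa lamin A-EGFP minigene reporter cells. Compound incubation 48 hrs at 37 °C in Opti-MEM with 2% FBS; DMSO 0.5% final.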
HTT ATP protect: cytoprotection in Huntington HTT-Q103 PC12 cell model. PC12 HTT-Q103 induced, cytoprotection, ATP luminescence, 40 h. Potency, µM (highest dose often 56.4 µM), inactives show cytoprotection (ATP increase), most hits filed as activators. actives 0.14% (n = 230,000); note: % of control where 0% means no effect; nearly all actives have a fitted effect of over 45% in size
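Compounds were screened for protection of PC12 cells against cell death after tebufenozide induction (100 nM final) of mutant Huntingtin exon 1 (Q103) fused to GFP.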
ALDH1A1 block: ALDH1A1 (human) enzyme inhibition; P00352; Purified ALDH1A1, NADH fluorescence, propionaldehyde substrate; Potency, µM (top dose mostly 75.3 µM), without a hit: at the highest dose activity, negative = inhibition, hits mostly inhibitors; actives 7.3% (n = 220,000); AID 1030; active = well fitted inhibition curve with a large enough effect, not every such curve was filed as active; inconclusive = small, poorly fitted or top-dose-only effect, or another doubt; inactive = no such curve, though single readings can be large or run the other way;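 note: plate controls were no enzyme wells and a reference inhibitor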
Target sequence (P00352 whole entry, looked up): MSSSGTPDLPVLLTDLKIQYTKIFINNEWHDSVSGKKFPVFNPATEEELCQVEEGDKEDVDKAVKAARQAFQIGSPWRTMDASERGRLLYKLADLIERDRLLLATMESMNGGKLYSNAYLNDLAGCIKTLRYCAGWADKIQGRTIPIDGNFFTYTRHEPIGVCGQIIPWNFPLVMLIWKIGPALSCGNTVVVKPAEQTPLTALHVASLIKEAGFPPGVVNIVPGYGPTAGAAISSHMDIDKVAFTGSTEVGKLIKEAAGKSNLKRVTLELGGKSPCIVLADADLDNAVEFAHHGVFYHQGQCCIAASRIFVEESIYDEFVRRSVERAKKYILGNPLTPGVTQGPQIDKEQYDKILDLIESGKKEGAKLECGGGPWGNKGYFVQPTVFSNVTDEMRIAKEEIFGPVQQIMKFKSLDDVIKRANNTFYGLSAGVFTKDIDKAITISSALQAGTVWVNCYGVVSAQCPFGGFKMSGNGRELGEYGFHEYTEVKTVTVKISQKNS
HttQ103 aggreg: mutant huntingtin aggregation inhibition | Potency, µM (doses to about 46.1 µM), for the others: top-dose activity change, negative = inhibition, hits mostly inhibitors | PC12 HttQ103-GFP aggregates, Acumen cytometry, 40 h | actives 1.1% (n = 220,000) | AID 1688; note: % is set by controls: 0 for no effect and ±100 for the full control effect; nearly all actives have a fitted effect of over 60% in size
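Multiplexed with ATP-based cell death, this channel scores GFP aggregates in PC12 cells expressing inducible HTTex1-Q103-GFP. Induction used 100 nM tebufenozide; compounds were tested in concentration series.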
HPGD inh: HPGD (human) dehydrogenase inhibition. purified HPGD, NADH fluorescence kinetic, PGE2 substrate. Potency, µM, without a hit: at the top dose activity change, negative = inhibition, hits mostly inhibitors. AID 894. actives 4.3% (n = 150,000); active = well fitted inhibition curve with a large enough effect, not every such curve was filed as active; inconclusive = small, poorly fitted or top-dose-only effect, or another doubt; inactive = no such curve, though single readings can be large or run the other way; note: % is set by controls: 0 for no effect and ±100 for the full control effect
Target sequence (P15428 whole entry, looked up): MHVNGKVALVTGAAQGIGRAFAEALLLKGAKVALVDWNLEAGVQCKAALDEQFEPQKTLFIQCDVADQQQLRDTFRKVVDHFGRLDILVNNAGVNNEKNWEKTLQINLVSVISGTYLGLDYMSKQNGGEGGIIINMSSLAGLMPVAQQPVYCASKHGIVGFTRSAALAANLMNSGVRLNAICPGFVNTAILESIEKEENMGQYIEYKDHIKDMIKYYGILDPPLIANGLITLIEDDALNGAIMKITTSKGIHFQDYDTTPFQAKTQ
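NADH formation kinetics: reaction with 30 uM PGE2 and 1 mM NAD+ (final), 20 nM enzyme, Tris-HCl pH 8 with Tween 20, after 15 min compound preincubation at room temperature. Fluorescence change, last versus first of five reads.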
* marks the source's active call; other numbers are inactive results; ? = inconclusive; nt = not tested or not shown; [ ] = dose if it differs, or a comment. Unless noted, calls come from the whole dose curve; as a rule, active = well fitted curve in the direction sought with a large enough effect; inconclusive = small, poorly fitted or top-dose-only effect, or another doubt; inactive = no such curve, though single readings can be large; an effect the other way counts as inactive or inconclusive. Potency is the fitted concentration of half-maximal effect.

SMILES | LMNA splice mod | HTT ATP protect | ALDH1A1 block | HttQ103 aggreg | HPGD inh
CCCCNC(=O)C1CCCN(S(=O)(=O)CCC)C1 (configuration not stated) | -16.9%[46 µM] | nt | nt | nt | nt
Cn1ncc2c(Nc3cccc(C#N)c3)ncnc21 | -4.8%[46 µM] | nt | nt | nt | nt
CN1CCN(c2ccccc2NC(=O)Cc2cn(C)c3ccccc23)CC1 | -11.6% | -53.5% | 4.1% | 25.1µM* | -5.0%
C=C(C(C)=O)C(O)c1cccc(Br)c1 (configuration not stated) | nt | 18.5% | 11.2% | nt | -5.2%
CCn1cc(C(=O)NCc2cccs2)c(=O)c2cc(S(=O)(=O)N3CCOCC3)ccc21 | nt | -23.4%[0.074 µM] | nt | -13.3%[9.22 µM] | nt
CCOc1ccc(CNC(=O)c2oc3c(c2C)-c2nn(Cc4cccc(Cl)c4)cc2CC3)cc1 | 8.1%[46 µM] | nt | nt | nt | nt
CCN1C(=O)[C@@H]2[C@H]3C(=CC[C@@H]2C1=O)C1(OCCCO1)[C@H]1O[C@@H]1[C@H]3O | nt | -9.8%[10 µM] | 1.78µM* | nt | nt
CCn1cc(C(=O)NCc2ccco2)c(=O)c2cc(S(=O)(=O)N3CCCC3)ccc21 | nt | -5.4% | 25.1µM* | -29.6% | nt
COc1ccc(Cc2nnc(N)s2)cc1 | ? | 16.2% | ? | 8.8% | 28.2µM*
CC1CCN(C(=O)CN2C(=O)C(=O)c3ccccc32)CC1 | -7.2% | -12.7% | 0.355µM* | 9.1% | -7.0%
COC(=O)C/C=C/[C@@H](C)[C@@H](Cc1ccccc1Br)OC | nt | 13.4% | -6.3% | nt | -11.8%
CCc1ccccc1N/N=C(/C)c1c(O)cc(C)oc1=O | -10.4%[46 µM] | -6.2% | 7.94µM* | 9.2% | nt
Cc1cccc(NC(=O)c2nc[nH]c2C(=O)N[C@@H](C)C(=O)OC(C)(C)C)c1 | nt | 9.2%[10 µM] | nt | 2.2%[9.22 µM] | nt
Cc1c(/C=N/NC(=O)CNc2ccccc2)c2ccccn2c1C(=O)c1ccccc1 | ? | 2.9%[10 µM] | ? | -22.4% | nt
CC1Cc2ccccc2N1C(=O)CCNS(=O)(=O)c1ccc2c(c1)CCC(=O)N2 (configuration not stated) | 0.7% | 3.1% | 15.8µM* | 1.1% | -1.4%
CCN(CC)S(=O)(=O)c1ccc(N2CCCCC2)c(NC(=O)/C(C#N)=C/c2ccc(OC)cc2)c1 | 1.6% | 4.0%[10 µM] | ? | -15.7% | -18.1%
Cn1cc(C(N)=O)c2ccccc21 | 12.0%[46 µM] | -5.5% | 9.9% | 2.9% | nt
Cc1nc2sc3c(c2c(=O)o1)CCC3 | 12.3% | 17.3%[1.9 µM] | 25.1µM* | -12.7% | 20µM*
CC[n+]1ccc(C[n+]2ccccc2)c2ccccc21 | 16.4% | -10.4%[10 µM] | 18.9µM* | -2.0% | ?
CCCCN1C(=O)CC(Sc2ccccc2C(=O)O)C1=O (configuration not stated) | 2.0% | -24.9% | ? | 5.7% | 2.5%
COCC(C)NC(=O)NC1(C(F)(F)F)Oc2ccc(Cl)cc2O1 (configuration not stated) | ? | -2.3% | 22.4µM* | 3.6% | nt
CCC1CCCCN1C(=O)c1sc(-n2nc(C)c(Cc3ccccc3)c2C)nc1C (configuration not stated) | 1.3%[46 µM] | nt | nt | nt | nt
CC(=O)NNC(=O)c1[nH]c2ccc(Cl)cc2c1-c1ccccc1 | nt | -7.9%[10 µM] | nt | 1.6%[9.22 µM] | nt
CC(=O)C1(O)Cc2c(O)c3c(c(O)c2C(OC2CC(N)C(O)C(C)O2)C1)C(=O)c1c(O)cccc1C3=O (configuration not stated) | nt | -23.6% | nt | 1µM* | nt
COc1ccc(CCNC(N)=S)cc1OC | 2.7% | 15.4%[10 µM] | 11.2% | 1.4% | -2.9%
SMILES | LMNA splice mod | HTT ATP protect | ALDH1A1 block | HttQ103 aggreg | HPGD inh
Cc1ccccc1S(=O)(=O)NCc1cccnc1 | 1.4% | nt | -5.6% | -1.1% | 0.9%
COc1ccc(C2C(C(C)=O)=C(O)C(=O)N2c2cccnc2)c(OC)c1 (configuration not stated) | -9.8% | -15.4%[0.074 µM] | 31.6µM* | -8.5% | ?
N#C/C(=C\c1cn(Cc2ccccc2C#N)c2ccccc12)C(=O)NCc1cccs1 | 8.2% | -12.8% | 7.94µM* | -1.2% | ?
CCOC(=O)C1=C(O)/C(=C\c2ccc(CNC(=O)C(=O)Nc3ccccc3)o2)N=C1C | ? | 12.7% | 11.2µM* | 20.2% | 31.6µM*
COc1cc(C(=O)Oc2ccccc2/C=N/NC(=O)c2ccc(C)c(Cl)c2)cc(OC)c1OC | -8.4% | -81.3%[10 µM] | 11.9% | 2.82µM* | -4.7%
Cc1ccc(N2C(=O)[C@@H]3[C@H](C2=O)[C@H]2C=CC=NN2[C@@H]3C(=O)Nc2ccc(Cl)cc2)cc1 | 8.4% | -10.7% | 7.94µM* | 21.5% | 35.5µM*
O=C(CCNC(=O)c1ccco1)Nc1ccc(SC(F)F)cc1 | -9.8%[46 µM] | 0.1%[10 µM] | 12.7% | 5.3% | nt
CCOC(=O)c1cc(-c2ccccc2)n(CCC(=O)NCCc2ccc(C)cc2)c1C | -23.5%[46 µM] | nt | nt | nt | nt
Cc1cc([N+](=O)[O-])ccc1NC(=O)CSc1nccc(=O)[nH]1 | nt | nt | -9.7% | -12.8% | nt
CCC(=O)N1CCc2cc(S(=O)(=O)NCCC(=O)N3CC=C(c4ccccc4)CC3)ccc21 | ? | -26.4% | ? | ? | -2.8%
CCc1ccccc1N(C)C(=O)c1cn(-c2cccc(OC)c2)c(=O)c2ccccc12 | 0.5%[46 µM] | nt | nt | nt | nt
CN(C)c1cccc(NC(=O)Cc2ccc(F)cc2)c1 | ? | -12.7% | 14.1µM* | 0.2% | -8.7%
CCCNC(=O)c1ccc(CNc2c(N3CCC(C(=O)OCC)CC3)c(=O)c2=O)cc1 | -4.7% | -0.6% | ? | 14.2% | 4.47µM*
O=C(NCc1cccnc1)c1cc(Sc2cccc(Cl)c2)nc2ccccc12 | ? | 8.1%[10 µM] | 11.2µM* | -5.2% | -16.3%
O=Cc1c(OCc2ccccc2)ccc2ccccc12 | nt | -2.9%[10 µM] | -14.4% | 25.6% | nt
COc1ccccc1Nc1ccc([N+](=O)[O-])cc1N | -7.4% | 27.8%[10 µM] | -7.7% | 10.5% | -11.3%
CC1(C)CC(=O)C2=C(C1)OC(N)=C(C#N)C2c1ccc(OC(=O)N2CCOCC2)cc1 (configuration not stated) | 1.7% | 4.0% | 3.16µM* | -0.7%[9.22 µM] | -15.6%
COC(=O)CSc1nsc(SCC(=O)OC)c1C#N | -15.8% | 4.9%[10 µM] | -3.7% | -1.2% | -9.4%
COc1ccccc1NS(=O)(=O)c1cc(NC(=O)c2sccc2C)ccc1N1CCOCC1 | nt | 17.8%[10 µM] | nt | 26.5%[9.22 µM] | nt
O=C(NC(NC(=S)Nc1ccc(Cl)c(Cl)c1)C(Cl)(Cl)Cl)c1ccco1 (configuration not stated) | 1.3% | -89.8% | 7.08µM* | -17.3% | -23.6%
COc1ccc(CCNC(=O)CSc2nnc(-c3cccc(C)c3)o2)cc1OC | 11.0% | -5.1% | 17.8µM* | -3.8% | -25.6%
CC(=O)Oc1ccc2c(=O)c(N3C(=O)c4ccccc4C3=O)c(C)oc2c1 | -6.3% | -3.0%[10 µM] | -4.0% | -4.8% | 25.1µM*
COc1ccc(NC(=O)Cc2ccc(C)cc2)c([N+](=O)[O-])c1 | ? | nt | -5.6% | 11.5% | -2.6%
COc1ccc(-c2nn3c(=O)cc(CN4CCN(C(=O)Nc5ccc(C)c(Cl)c5)CC4)nc3s2)cc1 | 6.4%[46 µM] | nt | nt | nt | nt
Cc1nc2cnc(N3CCN(C)CC3)nc2n(CCc2ccccc2)c1=O | -10.3% | 1.4% | ? | nt | nt
CCCCn1c(SCc2ccc(C(=O)OC)o2)nc2cc(S(N)(=O)=O)ccc21 | ? | -2.7%[10 µM] | 25.1µM* | 7.0% | -24.6%

From PubChem BioAssay
